Among the data in PubChem BioAssay AID651640 (Broad Institute, 2012) are CPE inhibition values, retold here.

The structures appear in SMILES notation. The campaign covered roughly 350,000 compounds. About 6,000 (1.7%) were called active. About 5% were inconclusive and are not listed. This is one part of a sample in which actives are shown more often than they occur. Cut-off read from the data, not from the text of the source: active = CPE inhibition above about 20% (passing the limit was not always enough); inconclusive = no clear call, values can overlap the other calls; tested in BHK-21 cells.

The assay can be described thus: protection of cells from dengue 2 killing – plate reader, single concentration, primary screen (AID 651640).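 Note: 0% = median of neutral control wells and 100% = median of positive control wells.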 Particulars: DENV2-infected cells, cytopathic effect rescue, at 9.99 µM, active compounds read high.
Consider `COCC#Cc1cnc2c(c1)C(=O)N([C@H](C)CO)C[C@H](C)[C@H](CN(C)C(=O)Cc1cccnc1)O2`, for which the CPE inhibition was -4.96% (inactive). Regarding `C[C@@H]1CCCCO[C@@H](CN(C)C(=O)CCCN(C)C)[C@@H](C)CN([C@H](C)CO)C(=O)c2cc(NC(=O)Nc3ccc(F)cc3)ccc2O1`, the CPE inhibition is 26.3% (active). Regarding `Cc1noc(C)c1NC(=O)N(C)C[C@@H]1OCCCC[C@H](C)Oc2ccc(NC(=O)NC3CCCCC3)cc2C(=O)N([C@H](C)CO)C[C@@H]1C`, the CPE inhibition was -0.006% (inactive).

As to `CCCCc1nc2cc(C(=O)NCCc3cnn(C)c3)ccc2o1`, the CPE inhibition was 36% (active). On to `COCC(=O)Nc1ccc2c(c1)OC[C@@H](C)N(C(=O)c1ccncc1)C[C@@H](C)[C@@H](OC)CN(C)C2=O`, for which the CPE inhibition was 13.2% (inactive).

As to `O=C(C[C@H]1CC[C@H](NC(=O)C2CCC2)[C@@H](CO)O1)Nc1nccs1`, the CPE inhibition was 0.802% (inactive). Consider `COc1ccc(C#Cc2ccc([C@@H]3[C@@H](CO)N4CCCCN(C(=O)c5ccncc5)C[C@@H]34)cc2)cc1`, for which the CPE inhibition was 50.9% (active).

On to `C[C@H]1CN([C@@H](C)CO)S(=O)(=O)c2ccc(C#Cc3cccc(F)c3)cc2O[C@@H]1CN(C)S(=O)(=O)c1cn(C)cn1`, for which the CPE inhibition was -0.538% (inactive).

Take `Cc1ccc(S(=O)(=O)Nc2ccc3c(c2)C(=O)N([C@@H](C)CO)C[C@@H](C)[C@H](CN(C)Cc2ccc4c(c2)OCO4)OCCCC[C@@H](C)O3)cc1`: the CPE inhibition is -8.37% (inactive). To `C[C@@H]1CCCCO[C@@H](CN(C)C(=O)C2CCCCC2)[C@H](C)CN([C@H](C)CO)C(=O)c2cc(NC(=O)Cc3ccccc3)ccc2O1` belongs -2.34% (inactive). As to `COc1ccc(S(=O)(=O)Nc2ccc3c(c2)CC(=O)N([C@H](C)CO)C[C@H](C)[C@H](CN(C)C(=O)Nc2ccccc2)O3)cc1`, the CPE inhibition is -6.98% (inactive). Consider `O=C1CC2(CCCCC2)Oc2ccc(OCC(=O)N3CCOCC3)cc21`, for which the CPE inhibition was 2.58% (inactive). As for `O=C(/C=C/c1ccc2c(c1)OCCO2)c1ccc(O)cc1`, the CPE inhibition is -0.309% (inactive). Take `C=C[C@H](OC)[C@@H](O)c1ccc(OC)c(O)c1`: the CPE inhibition is -1.37% (inactive).

In the case of `COCc1cn(CC[C@H]2CC[C@@H](NC(=O)Nc3ccc(OC)cc3)[C@@H](CO)O2)nn1`, the CPE inhibition was 0.762% (inactive). With `O=C(Cc1ccccc1)N1C[C@@H]2[C@H](c3ccccc31)[C@@H](CO)N2C(=O)C1CC1`, the CPE inhibition is -0.201% (inactive).

Take `COC(=O)CN1C(=O)[C@H]2[C@@H](/C=C/c3ccccc3)N3C(=O)CN(Cc4ccccc4)C(=O)[C@@]3(Cc3ccccc3)[C@H]2C1=O`: the CPE inhibition was -11.1% (inactive). On to `CCS(=O)(=O)N1CC2(CN(C(=O)c3ccc(F)cc3)[C@H](CO)c3c2c2ccc(OC)cc2n3C)C1`, for which the CPE inhibition is 21.9% (active).

On to `CO[C@H]1CN(C)C(=O)c2cc(NS(C)(=O)=O)ccc2OC[C@H](C)N(C(=O)C2CCCC2)C[C@H]1C`, for which the CPE inhibition was -6.55% (inactive). With `CO[C@@H]1CN(C)C(=O)c2ccc(NS(=O)(=O)c3c(C)noc3C)cc2OC[C@H](C)NC[C@@H]1C` the figure was -11.3% (inactive); with `CCS(=O)(=O)N1Cc2cc(C(=O)N(C)C)nc(-c3cccc(-c4ccc(C#N)cc4)c3)c2[C@H]1CCO`, 20.3% (active); with `N#C[C@@H]1[C@H](c2ccc(C#Cc3cccc(F)c3)cc2)[C@@H](CO)N1C(=O)C1CCCC1`, 3.79% (inactive). Regarding `COc1ccc(-c2cc(NC=O)c3ncc(-c4ccccc4)n3c2)cc1OC`, the CPE inhibition was 8.91% (inactive).

Regarding `C[C@H]1CN([C@@H](C)CO)C(=O)c2cccc(NC(=O)Nc3ccccc3)c2O[C@@H]1CN(C)C(=O)Nc1cccc2ccccc12`, the CPE inhibition is 13.2% (inactive). With `O=C(C[C@H]1C[C@H]2c3cc(NC(=O)Cc4ccncc4)ccc3O[C@H]2[C@@H](CO)O1)NCc1cccc(F)c1`, the CPE inhibition was -1.57% (inactive). As to `O=C(C[C@@H]1C=C[C@@H](NC(=O)Nc2cccc(F)c2)[C@H](CO)O1)NCC1CCCCC1`, the CPE inhibition was 8.16% (inactive).

Take `CC(C)NC(=O)N(C)C[C@@H]1OCCCC[C@@H](C)Oc2ccc(NC(=O)c3ccccc3)cc2C(=O)N([C@@H](C)CO)C[C@H]1C`: the CPE inhibition was 3.29% (inactive). As for `CO[C@@H]1CN(C)C(=O)c2cc(NC(=O)c3cc(C)on3)ccc2OC[C@@H](C)N(C(C)=O)C[C@@H]1C`, the CPE inhibition was 5.53% (inactive). With `O=C(N[C@H]1CC[C@@H](CCNS(=O)(=O)Cc2ccccc2)O[C@H]1CO)c1ccccc1F` the figure was 5.12% (inactive). `COc1ccc(CC(=O)Nc2nc(-c3ccc(F)c(F)c3)cs2)cc1OC`: the CPE inhibition is -4.33% (inactive). Consider `COc1ccc(CN(C)C[C@@H]2Oc3ccc(NC(=O)Nc4ccc(F)cc4)cc3CC(=O)N([C@@H](C)CO)C[C@H]2C)cc1`, for which the CPE inhibition was 2.99% (inactive). On to `COc1ccc(NC(=O)C2(C)Cc3c(-c4cccc(NC(C)=O)c4)ccnc3O2)cc1` (stereo unspecified), for which the CPE inhibition is -2.95% (inactive).

As to `CCS(=O)(=O)N1[C@H](CO)[C@@H](c2ccccc2)C12CN(C(=O)C1CCC1)C2`, the CPE inhibition was -6.37% (inactive). Take `CC(=O)NCCNC(=O)c1cc(-c2cccc3ccccc23)nc2ccccc12`: the CPE inhibition is 2.13% (inactive). Take `O=C1CCC/C=C\C[C@@H](CC(=O)N(CCO)Cc2ccccc2)C(=O)NCCO1`: the CPE inhibition is -1.93% (inactive).

Regarding `CC=Cc1ccc2n(c1=O)C[C@@H]1[C@@H](CO)[C@H](C(=O)N3CCCCC3)[C@H]2N1C(=O)C1CCC1` (mixture of isomers), the CPE inhibition is 1.43% (inactive). To `CCCNC(=O)N1[C@H](C#N)[C@@H](c2ccccc2C2=CCCCC2)[C@@H]1CO` belongs -2.61% (inactive); to `CC1(C)CC(=O)C=C(c2ccc(Cl)c(C(F)(F)F)c2)C1`, 1.16% (inactive). With `COc1ccccc1-c1cn(CC[C@H]2CC[C@@H](NC(=O)CCN3CCCCC3)[C@@H](CO)O2)nn1` the figure was -1.83% (inactive).

Consider `Cc1noc(C)c1S(=O)(=O)Nc1ccc2c(c1)C(=O)N([C@@H](C)CO)C[C@@H](C)[C@H](CN(C)Cc1ccc(-c3ccccc3)cc1)O2`, for which the CPE inhibition is 35.7% (active).

On to `O=C(Cc1ccncc1)N1C[C@@H]2N[C@H](C1)C2c1ccc(-c2ccc(F)cc2)cc1` (stereo partly specified), for which the CPE inhibition is 21.5% (active).

Regarding `O=C(C[C@@H]1C=C[C@@H](NS(=O)(=O)c2ccc(F)cc2)[C@@H](CO)O1)NCCN1CCCCC1`, the CPE inhibition is -0.229% (inactive).

Take `C[C@H](CO)N1C[C@H](C)[C@H](CN(C)Cc2ccc(C(=O)O)cc2)Oc2ccc(NS(=O)(=O)c3cn(C)cn3)cc2CC1=O`: the CPE inhibition was -5.77% (inactive).

Turning to `Cc1c(CCC(=O)O)c(=O)oc2c(C)c(OCc3ccccc3Cl)ccc12`, the CPE inhibition was -5.66% (inactive). Consider `C[C@H]1CN([C@@H](C)CO)C(=O)c2cc(/C=C/c3ccccc3)cnc2O[C@@H]1CN(C)C(=O)c1ccc(F)cc1`, for which the CPE inhibition is -7.53% (inactive). In the case of `O=S(=O)(c1ccccc1F)N1[C@@H]2CNC[C@H]1C2c1ccc(-c2cncnc2)cc1` (stereo partly specified), the CPE inhibition is -1.33% (inactive). To `NC(=O)C1CCN(C(=O)COc2ccc3c4c(c(=O)oc3c2)CCC4)CC1` belongs 68.3% (active). For the compound `Cc1c(C(=O)NCCN2C(=O)S/C(=C\c3cccs3)C2=O)cccc1[N+](=O)[O-]`, the CPE inhibition was 27% (active). To `C/C=C/c1ccc([C@@H]2[C@H](CO)N(CCC(F)(F)F)C23CN(C(=O)CC)C3)cc1` belongs 8.21% (inactive); to `CCOc1ccc(/C=C/C(=O)N(CC)CC(=O)NCc2cccs2)cc1OC`, 67.5% (active); to `CC(C)NC(=O)N(C)C[C@H]1Oc2ncc(-c3cccc(C#N)c3)cc2C(=O)N([C@@H](C)CO)C[C@H]1C`, 1.79% (inactive). As to `Cc1ccccc1C1=NC(C(F)(F)F)(C(F)(F)F)c2c(n(-c3ccc(F)cc3)c(=O)[nH]c2=O)N1`, the CPE inhibition is 22.3% (active). Regarding `CO[C@@H](CN(C)C(=O)c1ccc2c(c1)OCO2)[C@@H](C)CN([C@H](C)CO)S(=O)(=O)c1ccccc1`, the CPE inhibition was -3.46% (inactive). `Cc1noc(C)c1NC(=O)N(C)C[C@@H]1Oc2ccc(NC(=O)Nc3cccc4ccccc34)cc2CC(=O)N([C@@H](C)CO)C[C@H]1C`: the CPE inhibition is 3.02% (inactive). In the case of `CCCNC(=O)N1C[C@H](C)[C@H](OC)CN(C)C(=O)c2cc(NC(=O)CC)ccc2OC[C@H]1C`, the CPE inhibition was -0.559% (inactive). Regarding `Cc1ccc(S(=O)(=O)CCC(=O)OCC(=O)NCCc2ccc(S(N)(=O)=O)cc2)cc1`, the CPE inhibition was 2.48% (inactive).

Consider `COc1ccc(NC(=S)Nc2ccc(S(N)(=O)=O)cc2)c(C)c1`, for which the CPE inhibition is 5.31% (inactive).

Regarding `C[C@@H]1CN([C@@H](C)CO)C(=O)c2cc(C3=CCCC3)cnc2O[C@H]1CN(C)C(=O)c1ccccn1`, the CPE inhibition was 1.01% (inactive). Turning to `C[C@H](CO)N1C[C@H](C)[C@H](CN(C)S(=O)(=O)c2cn(C)cn2)OCCCC[C@H](C)Oc2ccc(N(C)C)cc2C1=O`, the CPE inhibition is 1.23% (inactive).

As for `C[C@@H]1CN([C@@H](C)CO)C(=O)c2cc(N(C)C)ccc2O[C@H]1CN(C)Cc1ccc(C(F)(F)F)cc1`, the CPE inhibition is 2.48% (inactive).

As to `COc1ccc(CN2C[C@H]3CON(C)[C@H]3C[C@H]2c2ccc(-c3cccc(F)c3)cc2)cc1`, the CPE inhibition was 27.4% (active). Turning to `COc1ccc2c3c(n(C)c2c1)[C@@H](CO)N(CC1CC1)CC31CCN(C(=O)c2cccc(F)c2)CC1`, the CPE inhibition is -5.77% (inactive). On to `C[C@H](NC(=O)C[C@@H]1C[C@@H]2c3cc(NS(=O)(=O)c4ccc(F)cc4)ccc3O[C@@H]2[C@@H](CO)O1)c1ccccc1`, for which the CPE inhibition is 2.95% (inactive).

Take `C[C@@H]1CCCCO[C@H](CN(C)C(=O)NC2CCCCC2)[C@H](C)CN([C@@H](C)CO)C(=O)c2cc(NC(=O)Nc3ccc(F)cc3)ccc2O1`: the CPE inhibition is 3.1% (inactive). As for `O=C(C[C@@H]1CC[C@@H]2[C@H](COC[C@H](O)CN2C(=O)c2ccc3c(c2)OCO3)O1)NC1CCCC1`, the CPE inhibition was -0.397% (inactive). Consider `O=C(COc1ccc2c3c(c(=O)oc2c1)CCCC3)NCC(O)c1ccccc1` (stereo unspecified), for which the CPE inhibition was 3.96% (inactive).
